Rows were chosen to be rich in hits. Some 3.5% of all compounds tested hit in one or more screens of this group.
RE007 growth inh = less growth of the S. pombe RE007 Vpr strain | S. pombe RE007 Vpr strain, BacTiter-Glo ATP luminescence, 24 h | Potency, µM (doses to about 92.2 µM), actives largely listed as inhibitors | 0.21% of 360,000 active | AID 651644; active means well fitted falling curve with a large enough effect; inconclusive means small, poorly fitted or top-dose-only effect; inactive means no such curve, though single readings can be large or run the other way; further: nearly all actives have a fitted effect of over 50% in size
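Fission yeast RE007 carrying one integrated HIV-1 vpr copy, seeded at OD 0.01 in PMG+AL medium with 23 nL pinned compound. Grown 24 h at 30 degrees; viability read by BacTiter-Glo luminescence after 5 min.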
Giardia FBPA inh = Giardia lamblia aldolase inhibition; Potency, µM (titrated, usually from 59.6 µM), actives largely listed as inhibitors; A8B2U2; purified Giardia FBPA; 0.71% of 290,000 active; further: nearly all actives have a fitted effect of over 55% in size
Target sequence (A8B2U2 whole entry, looked up): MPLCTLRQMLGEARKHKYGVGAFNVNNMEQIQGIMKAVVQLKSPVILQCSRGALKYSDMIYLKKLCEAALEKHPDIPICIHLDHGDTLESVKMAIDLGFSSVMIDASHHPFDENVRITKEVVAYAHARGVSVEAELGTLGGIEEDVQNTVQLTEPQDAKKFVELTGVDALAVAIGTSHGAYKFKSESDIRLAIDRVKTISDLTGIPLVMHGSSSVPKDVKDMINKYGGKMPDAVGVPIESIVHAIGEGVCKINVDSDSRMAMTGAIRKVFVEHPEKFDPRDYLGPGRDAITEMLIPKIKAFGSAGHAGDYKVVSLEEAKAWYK
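40 nM FBPA preincubated 10 min at RT with compound (up to 57.5 uM final), then substrate plus GAPDH/TPI/NAD/arsenate coupling and diaphorase/resazurin added. Fluorescence read after 20 min at RT, 525/598 nm.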
Tb PYK inh = inhibitors of Trypanosoma brucei pyruvate kinase; Q57TT1; 0.12% of 410,000 active; Potency, µM (highest dose often 76.8 µM), usual class: inhibitors; AID 624173; TbPYK enzyme, Kinase-Glo Plus ATP luminescence, 45 min; further: nearly all actives have a fitted effect of over 50% in size
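Enzyme and substrate buffer are dispensed first and compound is pin-transferred. ADP at 130 uM final then starts the reaction, which runs 45 min at room temperature. Detection reagent is added for 10 min before luminescence is imaged.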
Sm TGR inh = inhibitors of Schistosoma mansoni thioredoxin glutathione reductase. Potency, µM (titrated, usually from 114 µM), usual class: inhibitors. purified TGR, DTNB reduction, TNB absorbance 405 nm. 3% of 360,000 active; further: nearly all actives have a fitted effect of over 60% in size
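First, TGR (20 nM dispensed) and NADPH were mixed with compound. Second, a 15 min room-temperature incubation followed. Third, further NADPH and then DTNB were added to start the reaction. Finally, TNB absorbance was monitored kinetically.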
LmPK inh = inhibitors of Leishmania mexicana pyruvate kinase. Q27686. purified LmPK, Kinase-Glo ATP luminescence, 1 h. Potency, µM (top dose mostly 57.5 µM), actives largely listed as inhibitors. 0.37% of 290,000 active
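0.1 nM LmPK, 0.5 mM PEP, 0.1 mM ADP; 50 mM imidazole pH 7.2, 7 mM MgCl2, 50 mM KCl; 1 h RT. Kinase-Glo luminescence readout, normalized to no-enzyme (full inhibition) and uninhibited wells.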
NS1 inh = influenza NS1 inhibition; AID 2326; Potency, µM (series often up to 46.1 µM); 0.4% of 270,000 active; calls by dose curve; further: actives are rising curves; nearly all actives have a fitted effect of over 50% in size
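Growth recovery, yeast-based: influenza A NS1 expressed in S. cerevisiae causes slow growth, and suppressors are detected by OD600. The parent strain without NS1 is used as positive control.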
Each line names hits and unclear results; the compound was inactive in the other large screens; ! = a repeat was not active. Unless noted, the call rests on the fitted dose curve; in most records, active means well fitted curve in the direction sought with a large enough effect; inconclusive means small, poorly fitted or top-dose-only effect, or another doubt; inactive means no such curve, though single readings can be large; an effect the other way counts as inactive or inconclusive.

CCCCS(=N)(=O)CC[C@H](N)C(=O)O (stereo not given in full)	none (no result: RE007 growth inh, Tb PYK inh, Sm TGR inh, LmPK inh)
Cc1ccc(C)c(NS(=O)(=O)c2cc(C(=O)NCCSC3CCCCC3)ccc2C)c1	none
O=C(Nc1cccc(F)c1)/C(=C/c1ccco1)NC(=O)c1ccco1	Sm TGR inh 44.7µM (no result: Giardia FBPA inh)
CNc1ccc2nc3ccccc3[n+](C)c2c1	RE007 growth inh inconclusive, Tb PYK inh inconclusive, Sm TGR inh 6.31µM
COc1cc(OC)c(NC(=O)NC(C)c2c(-n3cccc3)sc(C)c2C)cc1Cl (stereo not given)	none (no result: RE007 growth inh, Giardia FBPA inh, LmPK inh, NS1 inh)
O=C(CSc1nnc(-c2ccco2)o1)Nc1c(F)cccc1F	none (no result: Giardia FBPA inh, LmPK inh, NS1 inh)
O=C1NC(c2ccccc2)(C(F)(F)F)SC2=CCCCCN12 (stereo not given)	Sm TGR inh 25µM
CCN(CC)CCN(C(=O)CCS(=O)(=O)c1ccccc1)c1nc2cc(OC)c(OC)cc2s1	Giardia FBPA inh inconclusive, Sm TGR inh 14µM
Cc1cc(C)cc(Nc2nnc(-n3nc(C)cc3C)c3ccccc23)c1	none (no result: RE007 growth inh, Giardia FBPA inh, LmPK inh, NS1 inh)
CC(C)CN(c1ccccc1)S(=O)(=O)c1nnc(NC(=O)c2ccco2)s1	Sm TGR inh 35.5µM!
CN1C(=O)/C(=C/c2cc(C(C)(C)C)c(O)c(C(C)(C)C)c2)NC1=S	Sm TGR inh 1µM (no result: NS1 inh)
O=C1c2ccccc2C(=O)N1c1cccc(-c2csc(Nc3ccc4c(c3)OCO4)n2)c1	Sm TGR inh 50.1µM (no result: RE007 growth inh, Tb PYK inh)
Cc1ccc(CN(C(=O)COc2cccc([N+](=O)[O-])c2)c2ccccn2)o1	Sm TGR inh 50.1µM (no result: RE007 growth inh, Giardia FBPA inh, LmPK inh, NS1 inh)
Cc1ccc(/C=N/Nc2cccc3cccnc23)c(O)c1	Sm TGR inh 31.6µM
c1ccc2nc3ccccc3cc2c1	none (no result: RE007 growth inh, Tb PYK inh, Sm TGR inh, LmPK inh, NS1 inh)
Cc1cc(C)c(-c2cc([C@H](C)O/N=C3/[C@H]4OC4[C@@H](O)[C@H]4[C@H]3CCn3c(=O)n(-c5ccccc5)c(=O)n34)on2)c(C)c1 (stereo not given in full)	none (no result: RE007 growth inh, Tb PYK inh, Sm TGR inh, LmPK inh, NS1 inh)
O=C(c1ccc(S(=O)(=O)Cc2cc(F)ccc2F)c([N+](=O)[O-])c1)N1CCCC1	Sm TGR inh inconclusive (no result: NS1 inh)
CCOC(=O)c1cc(-c2ccc(OC)cc2)n(CCC(=O)Nc2nc3ccc(OCC)cc3s2)c1C	none (no result: RE007 growth inh, Giardia FBPA inh, LmPK inh, NS1 inh)
O=C(CSc1nnc(-c2ccco2)o1)c1ccccc1	Sm TGR inh 25.1µM
O=C(Nc1cccc(F)c1)/C(=C\c1cccnc1)NC(=O)c1ccco1	none
CN(c1ccccc1)S(=O)(=O)c1nnc(NC(=O)c2ccco2)s1	none (no result: Giardia FBPA inh)
Cc1ccc2nc(-c3ccc(N4C(=O)CC(N5CCN(CCO)CC5)C4=O)cc3)sc2c1 (stereo not given)	RE007 growth inh 31.6µM
Cc1cc2c(s1)c1c(n2C)C(=O)N(Cc2ccccc2F)C1	none (no result: RE007 growth inh, Giardia FBPA inh, Tb PYK inh, LmPK inh, NS1 inh)
COC(=O)CCCC1=CC2=C(c3ccccc3)C(=O)C(C)(OC(=O)C3CCCC3)C(=O)C2=CN1C(CO)CO (stereo not given)	Giardia FBPA inh inconclusive, Sm TGR inh 39.8µM
CCN(c1ccc(C)cc1)S(=O)(=O)c1nnc(NC(=O)c2ccco2)s1	Sm TGR inh 22.4µM
CC(C)c1ccc2oc(-c3ccc(NC(=O)c4cccc(Br)c4)cc3)nc2c1	none (no result: RE007 growth inh, Giardia FBPA inh, LmPK inh, NS1 inh)
Cc1sc2c(c1C)C(O)=C(C(=O)Nc1ccccc1)S(=O)(=O)N2C	Sm TGR inh 3.55µM
CC1CCN(C(=O)CN2c3ccc(Br)cc3-c3ccccc3S2(=O)=O)CC1	none (no result: RE007 growth inh, Giardia FBPA inh, LmPK inh, NS1 inh)
CCCCCC1CC(CC(=O)O)C(=O)O1 (stereo not given)	none
CCCCCC1CC(CC#CCN2CCOCC2)C(=O)O1 (stereo not given)	Sm TGR inh 22.4µM
CC(C)=CCC/C(C)=C/CO/N=C1/C[C@@H](O)[C@@H](O)[C@@H]2[C@@H]3C(=O)N(C4CCCCC4)C(=O)[C@H]3CC[C@@H]12	none (no result: RE007 growth inh, Tb PYK inh, Sm TGR inh, LmPK inh, NS1 inh)
CC(CN(C)C)CN1c2ccccc2S(=O)(=O)c2ccccc21 (stereo not given)	none (no result: RE007 growth inh, Giardia FBPA inh, Sm TGR inh, LmPK inh, NS1 inh)
Cc1ccccc1CNC(=O)C(=O)NCC(c1ccco1)S(=O)(=O)c1ccc(F)cc1 (stereo not given)	Sm TGR inh 8.9µM (no result: RE007 growth inh, Giardia FBPA inh, LmPK inh, NS1 inh)
Cc1ccc(C2(C(F)(F)F)NC(=O)N3CCCN=C3S2)cc1 (stereo not given)	none
CCN(CC)C1=CC(=O)OC12CCCCC2	Sm TGR inh 1.58µM
CCCSC1=C(C#N)C(c2cccs2)C(C(=O)Nc2ccccc2)=C(C)N1 (stereo not given)	Sm TGR inh 35.5µM
COc1ccc(CNS(=O)(=O)c2ccc(-c3ccc(=O)[nH]n3)o2)cc1	Sm TGR inh 89.1µM (no result: Giardia FBPA inh)

Bioassay records deposited in PubChem by National Center for Advancing Translational Sciences (NCATS).
